The values below come from the supplement of paper PMC8728848.

What all share (test): glycan array binding signal (z-score within array); higher = stronger binding
Holding throughout (conditions): glycan notation: IUPAC condensed, linker removed

The target in experiment [1] is Fuc(a1-2)Gal(b1-3)GalNAc(a1-3)[Fuc(a1-2)]Gal(b1-4)Glc. The essentials:
(§1)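 The binding signal is a Z-score computed within each array and averaged over linkers. Arrays of the same protein sequence at different concentrations or buffers were also averaged together. Data originate from 3228 arrays in the Consortium for Functional Glycomics database, kept only where the protein sequence was available.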

Experiment [2] addresses Fuc(a1-2)Gal(b1-3)GalNAc(b1-4)[Neu5Ac(a2-3)]Gal(b1-4)Glc. In a few lines: as §1
The target of experiment [3] is Fuc(a1-2)Gal(b1-3)GlcNAc(b1-3)Gal(b1-4)Glc. The essentials:
as §1

Experiment [4] addresses Fuc(a1-2)Gal(b1-4)GlcNAc(b1-3)[Fuc(a1-2)Gal(b1-4)GlcNAc(b1-6)]GalNAc. The essentials: as §1
For experiment [5], the target named is Fuc(a1-2)Gal(b1-4)GlcNAc(b1-6)GalNAc. In a few lines: as §1
Experiment [6] has as its target Fuc(a1-2)Gal(b1-4)[Fuc(a1-3)]GalNAc(b1-3)Gal(b1-4)[Fuc(a1-3)]GlcNAc. In a few lines: as §1
For another experiment, the target named is Fuc(a1-2)GlcNAc. The essentials:
as §1

The target in experiment [7] is Fuc(a1-2)[Gal(a1-3)]Gal(b1-3)GlcNAc. In a few lines:
as §1

Experiment [8] addresses Fuc(a1-2)[Gal(a1-3)]Gal(b1-4)Glc. The essentials:
as §1

Another experiment has as its target Gal(a1-3)Gal(b1-4)GlcNAc. The essentials: as §1
For the next experiment, the target named is Gal(a1-6)Glc. In a few lines: as §1
Experiment [9] addresses Gal(b1-3)GalNAc(a1-3)[Fuc(a1-2)]Gal(b1-4)Glc. In a few lines:
as §1

For experiment [10], the target named is Gal(b1-3)GalNAc(b1-3)Gal(b1-4)Glc. The essentials:
as §1

Experiment [11] addresses Gal(b1-3)[Fuc(a1-4)]GlcNAc(b1-3)Gal(b1-3)[Fuc(a1-4)]GlcNAc. In a few lines: as §1
The target of experiment [12] is Gal(b1-3)[Fuc(a1-4)]GlcNAc(b1-6)GalNAc. The essentials:
as §1

The target in experiment [13] is Gal(b1-4)GlcNAc(b1-2)Man(a1-3)[GlcNAc(b1-4)][Gal(b1-4)GlcNAc(b1-2)Man(a1-6)]Man(b1-4)GlcNAc(b1-4)GlcNAc. The essentials: as §1
Experiment [14] addresses Gal(b1-4)GlcNAc(b1-2)Man(a1-6)Man(b1-4)GlcNAc(b1-4)GlcNAc. The essentials:
as §1

Experiment [15] deals with Gal(b1-4)GlcNAc(b1-3)Gal(b1-4)GlcNAc(b1-3)Gal(b1-4)GlcNAc(b1-3)Gal(b1-4)GlcNAc(b1-3)Gal(b1-4)GlcNAc(b1-2)Man(a1-3)[Gal(b1-4)GlcNAc(b1-3)Gal(b1-4)GlcNAc(b1-3)Gal(b1-4)GlcNAc(b1-3)Gal(b1-4)GlcNAc(b1-3)Gal(b1-4)GlcNAc(b1-2)Man(a1-6)]Man(b1-4)GlcNAc(b1-4)[Fuc(a1-6)]GlcNAc. In a few lines:
as §1

Experiment [16] deals with Gal(b1-4)GlcNAc(b1-3)Gal(b1-4)GlcNAc(b1-3)[Gal(b1-4)GlcNAc(b1-3)Gal(b1-4)GlcNAc(b1-6)]GalNAc. The essentials:
as §1

In another experiment the target is Gal3S(b1-4)Glc. The essentials: as §1
The target in experiment [17] is Gal3S(b1-4)[Fuc(a1-3)]GlcNAc. The essentials: as §1
Experiment [18] addresses Gal3S(b1-4)[Fuc(a1-3)]GlcNAc6S. The essentials:
as §1

A further experiment concerns the target Gal3S6S(b1-4)GlcNAc6S. The essentials:
as §1

For the next experiment, the target named is Gal6S(b1-4)GlcNAc6S. The essentials:
as §1

The target of the next experiment is GalNAc(b1-3)GalNAc. In a few lines:
as §1

A further experiment concerns the target GalNAc(b1-4)Gal(b1-4)Glc. In a few lines: as §1
For another experiment, the target named is GalNAc(b1-4)GlcNAc. In a few lines: as §1
For experiment [19], the target named is GalNAc(b1-4)GlcNAc(b1-3)GalNAc(b1-4)GlcNAc. In a few lines:
as §1

The target of experiment [20] is GlcA3S(b1-3)Gal(b1-4)GlcNAc(b1-3)Gal(b1-4)Glc. In a few lines:
as §1

Experiment [21] addresses GlcNAc(a1-4)Gal(b1-4)GlcNAc. The essentials: as §1
The target of experiment [22] is GlcNAc(b1-6)Gal(b1-4)GlcNAc. In a few lines: as §1
The target of experiment [23] is Kdn(a2-3)Gal(b1-4)[Fuc(a1-3)]GlcNAc. The essentials:
as §1

A further experiment concerns the target Kdn(a2-6)Gal(b1-4)GlcNAc. The essentials: as §1
Experiment [24] deals with Man(a1-2)Man(a1-3)[Man(a1-6)]Man(a1-6)[Man(a1-2)Man(a1-3)]Man(b1-4)GlcNAc(b1-4)GlcNAc. The essentials:
as §1

The target in experiment [25] is Man(a1-2)Man(a1-6)[Man(a1-3)]Man(a1-6)[Man(a1-2)Man(a1-2)Man(a1-3)]Man(b1-4)GlcNAc(b1-4)GlcNAc. In a few lines: as §1
In another experiment the target is Man(a1-6)Man. In a few lines: as §1
Experiment [26] deals with Neu5Ac(a2-3)Gal(b1-3)GalNAc. In a few lines:
as §1

Experiment [27] has as its target Neu5Ac(a2-3)Gal(b1-4)GlcNAc(b1-3)Gal(b1-4)GlcNAc(b1-3)Gal(b1-4)GlcNAc(b1-2)Man(a1-3)[Neu5Ac(a2-3)Gal(b1-4)GlcNAc(b1-3)Gal(b1-4)GlcNAc(b1-3)Gal(b1-4)GlcNAc(b1-2)Man(a1-6)]GalNAc. In a few lines:
as §1

The target of experiment [28] is Neu5Ac(a2-3)Gal(b1-4)GlcNAc(b1-6)[Gal(b1-3)]GalNAc. In a few lines:
as §1

Experiment [29] concerns the target Neu5Ac(a2-3)Gal(b1-4)GlcNAc(b1-6)[Neu5Ac(a2-3)Gal(b1-3)]GalNAc. The essentials: as §1
In the next experiment the target is Neu5Ac(a2-6)Gal. In a few lines: as §1
Experiment [30] addresses Neu5Ac(a2-6)Gal(b1-4)GlcNAc(b1-2)Man(a1-3)[Gal(b1-4)GlcNAc(b1-2)Man(a1-6)]Man(b1-4)GlcNAc(b1-4)GlcNAc. In a few lines:
as §1

Experiment [31] concerns the target Neu5Ac(a2-6)Gal(b1-4)GlcNAc(b1-2)Man(a1-6)[Gal(b1-4)GlcNAc(b1-2)Man(a1-3)]Man(b1-4)GlcNAc(b1-4)GlcNAc. In a few lines:
as §1

Experiment [32] has as its target Neu5Ac(a2-6)Gal(b1-4)GlcNAc(b1-3)GalNAc. In a few lines:
as §1

The target in experiment [33] is Neu5Gc(a2-3)Gal(b1-4)[Fuc(a1-3)]GlcNAc. In a few lines:
as §1

This is one part of a sample in which the strongest signals are shown more often than they occur.

B1: AAA (Anguilla anguilla), Q7SIC1 (protein)
chain: VIPEGYTQENVAVRGKATQSAQLRGEHAANSEASNAIDGNRDSNFYHGSCTHSSGQANPWWRVDLLQVYTITSVTITNRGDCCGERISGAEINIGQHLASNGVNNPECSVIGSMATGETKTFHCPAPMIGRYVVTYLPTSESLHLCEVEVNVDKPAAA
Consider B1, for which the “glycan array binding signal (z-score)” value was -0.257 in experiment [1]; -0.193 in experiment [2]; -0.189 in experiment [3]; -0.001 in [4]; 0.002 in experiment [5]; -0.583 in [6]. The “glycan array binding signal (z-score)” value is 8.41 with Fuc(a1-2)GlcNAc; 0.046 in [7]; -0.037 in experiment [8]; -0.169 with Gal(a1-3)Gal(b1-4)GlcNAc; -0.097 in the experiment with Gal(a1-6)Glc; -0.279 in experiment [9]. In addition, the “glycan array binding signal (z-score)” value in [10] was 0.237; in [11], 0.164; in experiment [12] it was -0.081; in [13] it was -0.238; in [14] it was -0.168; in experiment [15], -0.123. In addition, the “glycan array binding signal (z-score)” value in [16] was 1.43; with Gal3S(b1-4)Glc, -0.117; in experiment [17], -0.194; in experiment [18], -0.154; with Gal3S6S(b1-4)GlcNAc6S, -0.044; with Gal6S(b1-4)GlcNAc6S, -0.292. In addition, the “glycan array binding signal (z-score)” value with GalNAc(b1-3)GalNAc was -0.16; with GalNAc(b1-4)Gal(b1-4)Glc, -0.076; with GalNAc(b1-4)GlcNAc, 1.89; in experiment [19], 3.34; in experiment [20] it was -0.136; in [21], 2.3.

B2: AT5G17240(42) (Arabidopsis thaliana), Q6NQJ8 (protein)
chain: MDLEHQTMETFLRWAAEIGISDSIDSSRFRDSCLGHSLSVSDFPDAGGRGLGAARELKKGELVLKVPRKALMTTESIIAKDLKLSDAVNLHNSLSSTQILSVCLLYEMSKEKKSFWYPYLFHIPRDYDLLATFGNFEKQALQVEDAVWATEKATAKCQSEWKEAGSLMKELELKPKFRSFQAWLWASATISSRTLHVPWDSAGCLCPVGDLFNYDAPGDYSNTPQGPESANNVEEAGLVVETHSERLTDGGFEEDVNAYCLYARRNYQLGEQVLLCYGTYTNLELLEHYGFMLEENSNDKVFIPLETSLFSLASSWPKDSLYIHQDGKLSFALISTLRLWLIPQSQRDKSVMRLVYAGSQISVKNEILVMKWMSEKCGSVLRDLPTSVTEDTVLLHNIDKLQDPELRLEQKETEAFGSEVRAFLDANCLWDVTVLSGKPIEFSRKTSRMLSKWRWSVQWRLSYKRTLADCISYCNEKMNNLLGTQDRLRDL
As for B2, the “glycan array binding signal (z-score)” value in experiment [22] was 1.88; in [23], -0.336; in the experiment with Kdn(a2-6)Gal(b1-4)GlcNAc, -0.164; in experiment [24], 0.607; in experiment [25] it was -0.172; with Man(a1-6)Man it was 0.232. In addition, the “glycan array binding signal (z-score)” value in [26] was -0.438; in [27], 2.21; in [28], -0.303; in experiment [29] it was -0.407; with Neu5Ac(a2-6)Gal, 0.474; in experiment [30], -0.171. Also, the “glycan array binding signal (z-score)” value was -0.325 in experiment [31], -0.543 in experiment [32] and -0.299 in experiment [33].
